Some test systems named below: NCI-H23 lung; NCI-H226 lung; NCI-H322M lung; HOP-62 NSCLC; NCI-H460 lung; HOP-92 NSCLC; NCI-H522 lung; A549/ATCC NSCLC; 786-0 renal; COLO 205 colon; DU-145 prostate; K-562 leukemia; MALME-3M melanoma; MDA-MB-231 breast; RXF 393 renal; SF-268 CNS; SF-295 CNS; SF-539 CNS; UACC-257 melanoma; M14 melanoma.
Assay in all cases: NCI-60 one-dose screen, 48 h (100 = growth as untreated, 0 = no growth, -100 = all killed)
Common to all, as to conditions: 10 µM unless noted

Molecules are shown by their SMILES. About 83,000 compounds went through this panel and 20% of them were active in at least one assay; those are over-represented in the sample as a whole.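 Each cell line was grown in a 96-well plate and treated with one concentration of compound for 48 hours. Values below 10 were considered active.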 A number with no mark means an inactive call. The source made the active and inactive calls.

Take `Cc1ccccc1[C@H]1C(C(=O)c2ccc(Cl)cc2)C2(N[C@@H]1c1ccccc1)C(=O)Nc1ccc(Br)cc12` (stereo not given in full): the growth in the test on NCI-H23 lung was -3.76% (active); in the test with NCI-H226 lung it was 25.5%; in the test with NCI-H322M lung, 39.4%; with HOP-62 NSCLC it was 31.6%; with NCI-H460 lung, 3.51% (active); in the test with HOP-92 NSCLC, -21.3% (active). In addition, the growth in the test on NCI-H522 lung is -17.6% (active); in the test with A549/ATCC NSCLC, 2.73% (active); in the test with 786-0 renal, -40.5% (active); in the test with COLO 205 colon, -34.5% (active); with DU-145 prostate, 15%; in the test with K-562 leukemia it was 1.41% (active). Besides, the growth is 45.1% in the test with MALME-3M melanoma; -19.8% (active) with MDA-MB-231 breast; -29% (active) with RXF 393 renal; 31% in the test with SF-268 CNS; 19.3% in the test on SF-295 CNS; 36.9% with SF-539 CNS. In addition, the results for the growth with UACC-257 melanoma and in the test with M14 melanoma were 37.3% and 1.39% (active), respectively.

For the compound `S=c1c2ccccc2nc2n1CCc1c-2[nH]c2ccccc12`, the growth in the test on NCI-H23 lung was 62%; in the test with NCI-H226 lung, 30.8%; in the test on NCI-H322M lung it was 60.6%; in the test on HOP-62 NSCLC, 38.5%; with NCI-H460 lung, 71.2%; with HOP-92 NSCLC, 25.2%. For the same compound, the growth in the test with NCI-H522 lung is 56.7%; with A549/ATCC NSCLC, 68.2%; in the test on 786-0 renal it was 46.9%; in the test on COLO 205 colon it was 90.7%; in the test on DU-145 prostate it was 68.1%; in the test on K-562 leukemia, 57.8%. The growth in the test on MALME-3M melanoma was 54.2%; in the test on MDA-MB-231 breast, 40.8%; with RXF 393 renal it was 28.7%; in the test on SF-268 CNS it was 57.7%; in the test on SF-295 CNS, 63.4%; in the test on SF-539 CNS, 43.4%. The growth was 66.1% in the test with UACC-257 melanoma and 70.1% in the test with M14 melanoma.

With `O=C(COc1ccc(NC(=O)Nc2ccc(Cl)c(Cl)c2)cc1)N=Nc1c(O)[nH]c2ccccc12`, the growth in the test with NCI-H23 lung was -43.7% (active); in the test with NCI-H226 lung, -34.7% (active); in the test with NCI-H322M lung it was 28%; in the test on HOP-62 NSCLC it was -53.1% (active); with NCI-H460 lung it was -63.4% (active); in the test on HOP-92 NSCLC, -41% (active). Moreover, the growth is -42.8% (active) in the test with NCI-H522 lung; -36.3% (active) in the test with A549/ATCC NSCLC; -71.9% (active) in the test with 786-0 renal; -41.7% (active) in the test on COLO 205 colon; -42.7% (active) in the test on DU-145 prostate; 5.06% (active) in the test on K-562 leukemia. Besides, the growth is -79.3% (active) in the test with MALME-3M melanoma; -66.8% (active) in the test on MDA-MB-231 breast; -52.7% (active) in the test with RXF 393 renal; -5.94% (active) in the test on SF-268 CNS; -48.9% (active) in the test with SF-295 CNS; -86.3% (active) with SF-539 CNS. Further, the results for the growth with UACC-257 melanoma and in the test on M14 melanoma were -44.5% (active) and -76.5% (active), respectively.

With `Cc1ccc(NCC(=O)Cn2cc(COc3ccc(C=Nc4cnc5ccccc5c4)cc3)nn2)cc1`, the growth with NCI-H23 lung was 109%; with NCI-H226 lung, 105%; in the test on NCI-H322M lung, 103%; with HOP-62 NSCLC, 102%; in the test with NCI-H460 lung, 130%; in the test with HOP-92 NSCLC, 116%. For the same compound, the growth is 104% with NCI-H522 lung; 103% with A549/ATCC NSCLC; 107% in the test on 786-0 renal; 114% with COLO 205 colon; 119% in the test with DU-145 prostate; 102% with K-562 leukemia. Also, the growth in the test on MALME-3M melanoma is 102%; in the test on MDA-MB-231 breast, 107%; in the test with RXF 393 renal, 125%; in the test on SF-268 CNS, 123%; in the test on SF-295 CNS, 107%; in the test with SF-539 CNS, 104%. The growth in the test on UACC-257 melanoma and in the test on M14 melanoma was 105% each time.

As to `Clc1cccc(-c2ccc(OCCCN3CCN(c4ccncc4)CC3)cc2)c1`, the growth in the test on NCI-H23 lung was 19.1%; in the test on NCI-H226 lung, 41.3%; in the test on NCI-H322M lung, 53.4%; with HOP-62 NSCLC it was -49.1% (active); with NCI-H460 lung it was -67.5% (active); in the test with HOP-92 NSCLC it was -1.12% (active). The growth in the test on NCI-H522 lung is -4.23% (active); with A549/ATCC NSCLC it was -11.9% (active); in the test with 786-0 renal, -79.5% (active); in the test with COLO 205 colon it was -86.1% (active); with DU-145 prostate, 35.2%; with K-562 leukemia, -50.3% (active). The growth in the test with MALME-3M melanoma was -87% (active); in the test with MDA-MB-231 breast it was -83.4% (active); in the test with RXF 393 renal, -67.1% (active); in the test on SF-268 CNS, 33.1%; in the test on SF-295 CNS it was -80.8% (active); in the test on SF-539 CNS, -81.2% (active). Also, the growth is 25.1% with UACC-257 melanoma and -64.8% (active) in the test with M14 melanoma.

For the compound `Cc1cc2nc3c4ccccc4n(CCNCCN(C)C)c3nc2cc1C`, the growth was 31.2% in the test on NCI-H23 lung; 53.3% in the test on NCI-H226 lung; 36.3% in the test with NCI-H322M lung; 45.3% with HOP-62 NSCLC; 5.46% (active) in the test with NCI-H460 lung; 10.5% in the test with HOP-92 NSCLC. The growth with NCI-H522 lung is 17.7%; in the test on A549/ATCC NSCLC it was 20.4%; in the test with 786-0 renal it was 20.4%; in the test with COLO 205 colon it was -71.5% (active); with DU-145 prostate, 17.2%; in the test on K-562 leukemia it was 0.435% (active). Also, the growth with MALME-3M melanoma was -96.6% (active); in the test on MDA-MB-231 breast, 1.93% (active); in the test with RXF 393 renal it was -34.7% (active); in the test with SF-268 CNS, 42.5%; with SF-295 CNS it was 20.2%; in the test on SF-539 CNS, -79.8% (active). In addition, the growth with UACC-257 melanoma was -72.8% (active); in the test with M14 melanoma, -79.9% (active).

With `COc1cc(C2CC(c3cc(OC)c(OC)c(OC)c3)=NN2C(C)=O)ccc1OCc1ccc(F)cc1` (stereo not given), the growth in the test with NCI-H23 lung was 56.7%; with NCI-H226 lung, 49.8%; in the test with NCI-H322M lung, 66.1%; in the test on HOP-62 NSCLC it was 74.2%; in the test on NCI-H460 lung, 49%; in the test on HOP-92 NSCLC, 17.3%. Moreover, the growth is 42.1% in the test on NCI-H522 lung; 50.8% in the test on A549/ATCC NSCLC; 57.8% in the test on 786-0 renal; 58.5% in the test on COLO 205 colon; 70.6% in the test with DU-145 prostate; 28% in the test on K-562 leukemia. Besides, the growth in the test on MALME-3M melanoma was 81.8%; in the test with MDA-MB-231 breast, 61%; in the test with RXF 393 renal, 73.7%; with SF-268 CNS it was 72%; in the test with SF-295 CNS, 37.7%; in the test with SF-539 CNS it was 61.9%. The growth in the test on UACC-257 melanoma was 68.6%; in the test on M14 melanoma, 59.9%.

Source of the values: PubChem BioAssay (NCI).
